Source: the supplement of paper PMC12819154, “High-throughput peptide-centric local stability assay extends protein–ligand identification to membrane proteins, tissues and bacteria” (Nature Structural & Molecular Biology, 2025)

These targets were tested with CN[C@@H]1C[C@H]2O[C@@](C)([C@@H]1OC)n1c3ccccc3c3c4c(c5c6ccccc6n2c5c31)C(=O)NC4 [staurosporine] (assay: log2 fold change of tryptic peptide abundance, ligand vs vehicle (limited proteolysis) (log2 ratio); higher = more trypsin-susceptible (destabilized)). Settings: ligand concentration: 20 uM; sample: mouse liver crude lysate; replicate design: treated separately.

UniProt Q9CQE7, sequence (Q9CQE7 whole entry): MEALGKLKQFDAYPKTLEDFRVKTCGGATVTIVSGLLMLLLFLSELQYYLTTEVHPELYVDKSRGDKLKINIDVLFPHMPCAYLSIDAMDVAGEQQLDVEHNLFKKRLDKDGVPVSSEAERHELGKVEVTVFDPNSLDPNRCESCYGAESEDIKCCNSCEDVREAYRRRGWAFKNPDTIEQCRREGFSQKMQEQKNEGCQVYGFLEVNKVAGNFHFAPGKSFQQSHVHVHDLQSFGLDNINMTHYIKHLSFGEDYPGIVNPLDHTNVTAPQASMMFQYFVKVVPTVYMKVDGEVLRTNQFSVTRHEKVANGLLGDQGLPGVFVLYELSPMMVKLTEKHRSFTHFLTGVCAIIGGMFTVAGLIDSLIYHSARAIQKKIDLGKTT
UniProt Q9EQC1, sequence (Q9EQC1 whole entry): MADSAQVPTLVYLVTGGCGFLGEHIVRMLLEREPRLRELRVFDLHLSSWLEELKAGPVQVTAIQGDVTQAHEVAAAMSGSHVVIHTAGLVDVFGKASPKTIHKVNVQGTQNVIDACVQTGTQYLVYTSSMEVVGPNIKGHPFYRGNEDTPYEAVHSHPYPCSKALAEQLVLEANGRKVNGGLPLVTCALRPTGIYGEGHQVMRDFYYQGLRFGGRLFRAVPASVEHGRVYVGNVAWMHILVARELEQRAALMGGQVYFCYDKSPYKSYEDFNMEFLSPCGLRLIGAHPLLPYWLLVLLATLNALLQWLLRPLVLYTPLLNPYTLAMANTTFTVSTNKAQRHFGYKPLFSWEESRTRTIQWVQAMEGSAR
UniProt Q8VDU5, sequence (Q8VDU5 whole entry): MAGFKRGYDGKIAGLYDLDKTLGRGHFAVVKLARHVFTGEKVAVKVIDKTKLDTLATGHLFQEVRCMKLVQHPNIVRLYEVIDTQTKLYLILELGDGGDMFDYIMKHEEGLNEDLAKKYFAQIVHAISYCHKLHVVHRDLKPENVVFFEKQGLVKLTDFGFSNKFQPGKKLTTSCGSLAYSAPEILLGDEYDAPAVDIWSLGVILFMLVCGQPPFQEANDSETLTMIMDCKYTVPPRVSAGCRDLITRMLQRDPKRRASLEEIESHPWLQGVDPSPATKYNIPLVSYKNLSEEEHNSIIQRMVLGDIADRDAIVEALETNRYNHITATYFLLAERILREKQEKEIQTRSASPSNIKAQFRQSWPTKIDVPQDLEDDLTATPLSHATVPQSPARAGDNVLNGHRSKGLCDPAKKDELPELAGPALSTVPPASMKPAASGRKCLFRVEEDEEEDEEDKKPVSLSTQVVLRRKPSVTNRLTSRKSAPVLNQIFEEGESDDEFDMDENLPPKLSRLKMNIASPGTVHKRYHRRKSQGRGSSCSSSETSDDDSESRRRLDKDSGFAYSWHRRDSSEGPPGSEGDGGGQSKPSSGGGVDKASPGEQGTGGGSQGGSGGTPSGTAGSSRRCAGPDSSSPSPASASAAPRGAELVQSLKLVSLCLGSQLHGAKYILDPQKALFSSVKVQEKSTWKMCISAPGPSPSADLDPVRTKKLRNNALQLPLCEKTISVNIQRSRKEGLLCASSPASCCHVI
UniProt P47811, sequence (P47811 whole entry): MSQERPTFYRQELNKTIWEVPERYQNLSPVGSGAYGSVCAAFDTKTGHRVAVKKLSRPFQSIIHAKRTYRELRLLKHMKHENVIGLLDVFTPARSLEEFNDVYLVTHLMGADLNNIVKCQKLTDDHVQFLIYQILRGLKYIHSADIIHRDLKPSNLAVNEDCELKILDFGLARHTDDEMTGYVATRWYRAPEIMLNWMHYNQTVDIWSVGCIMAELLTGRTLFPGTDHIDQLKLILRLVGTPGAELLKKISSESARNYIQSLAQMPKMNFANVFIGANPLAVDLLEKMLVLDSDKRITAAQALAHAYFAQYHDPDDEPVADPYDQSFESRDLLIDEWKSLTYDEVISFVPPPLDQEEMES
UniProt Q99JT2, sequence (Q99JT2 whole entry): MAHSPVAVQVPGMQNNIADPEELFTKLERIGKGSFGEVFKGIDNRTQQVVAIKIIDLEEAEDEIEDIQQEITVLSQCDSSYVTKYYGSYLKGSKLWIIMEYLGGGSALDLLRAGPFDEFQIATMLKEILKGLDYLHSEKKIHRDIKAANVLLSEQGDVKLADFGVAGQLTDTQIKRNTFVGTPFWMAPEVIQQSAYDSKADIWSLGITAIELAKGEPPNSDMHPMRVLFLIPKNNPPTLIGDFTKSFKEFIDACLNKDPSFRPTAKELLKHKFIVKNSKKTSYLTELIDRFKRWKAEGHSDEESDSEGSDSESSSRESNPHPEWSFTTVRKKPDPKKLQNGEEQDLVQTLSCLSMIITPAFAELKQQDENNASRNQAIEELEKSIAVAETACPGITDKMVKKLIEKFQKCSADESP
UniProt Q8VEB1, sequence (Q8VEB1 whole entry): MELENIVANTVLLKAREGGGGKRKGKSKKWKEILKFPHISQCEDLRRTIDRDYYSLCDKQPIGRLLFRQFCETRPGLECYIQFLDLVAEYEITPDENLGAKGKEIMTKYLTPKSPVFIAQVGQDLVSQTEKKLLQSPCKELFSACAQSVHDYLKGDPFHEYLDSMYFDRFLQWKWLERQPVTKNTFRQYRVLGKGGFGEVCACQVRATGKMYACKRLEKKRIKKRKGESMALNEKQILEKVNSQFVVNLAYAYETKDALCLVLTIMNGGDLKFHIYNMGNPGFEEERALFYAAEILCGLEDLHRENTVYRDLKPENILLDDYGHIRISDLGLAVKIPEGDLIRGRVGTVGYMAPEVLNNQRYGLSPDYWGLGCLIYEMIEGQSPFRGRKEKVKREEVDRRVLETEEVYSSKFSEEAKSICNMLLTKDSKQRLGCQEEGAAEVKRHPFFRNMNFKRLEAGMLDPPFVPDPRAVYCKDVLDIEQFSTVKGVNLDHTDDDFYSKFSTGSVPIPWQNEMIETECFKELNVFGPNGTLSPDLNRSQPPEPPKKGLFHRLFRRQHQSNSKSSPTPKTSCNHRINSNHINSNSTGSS
UniProt Q8CAS9, sequence (Q8CAS9 whole entry): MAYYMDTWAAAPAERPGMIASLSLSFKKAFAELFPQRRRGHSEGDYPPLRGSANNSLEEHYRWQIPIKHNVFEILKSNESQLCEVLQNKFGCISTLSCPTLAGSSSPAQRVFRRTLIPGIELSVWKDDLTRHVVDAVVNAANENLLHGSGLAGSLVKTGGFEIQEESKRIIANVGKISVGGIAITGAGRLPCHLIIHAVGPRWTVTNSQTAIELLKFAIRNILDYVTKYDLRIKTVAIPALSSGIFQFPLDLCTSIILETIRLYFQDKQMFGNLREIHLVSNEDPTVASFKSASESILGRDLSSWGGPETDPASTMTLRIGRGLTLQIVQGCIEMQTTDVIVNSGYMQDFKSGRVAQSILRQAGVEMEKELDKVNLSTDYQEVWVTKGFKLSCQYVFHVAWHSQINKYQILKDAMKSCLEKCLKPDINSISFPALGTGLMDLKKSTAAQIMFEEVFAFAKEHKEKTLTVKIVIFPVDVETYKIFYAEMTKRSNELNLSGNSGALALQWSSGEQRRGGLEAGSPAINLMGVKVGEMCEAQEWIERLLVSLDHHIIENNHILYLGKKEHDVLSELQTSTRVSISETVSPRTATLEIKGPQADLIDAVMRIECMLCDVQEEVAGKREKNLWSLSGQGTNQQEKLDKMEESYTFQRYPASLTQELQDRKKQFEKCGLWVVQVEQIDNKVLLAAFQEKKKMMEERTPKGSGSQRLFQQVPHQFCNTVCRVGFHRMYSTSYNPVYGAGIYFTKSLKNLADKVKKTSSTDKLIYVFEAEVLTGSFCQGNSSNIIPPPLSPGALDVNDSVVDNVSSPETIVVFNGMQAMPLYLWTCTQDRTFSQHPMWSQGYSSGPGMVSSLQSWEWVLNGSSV
UniProt O54988, sequence (O54988 whole entry, looked up): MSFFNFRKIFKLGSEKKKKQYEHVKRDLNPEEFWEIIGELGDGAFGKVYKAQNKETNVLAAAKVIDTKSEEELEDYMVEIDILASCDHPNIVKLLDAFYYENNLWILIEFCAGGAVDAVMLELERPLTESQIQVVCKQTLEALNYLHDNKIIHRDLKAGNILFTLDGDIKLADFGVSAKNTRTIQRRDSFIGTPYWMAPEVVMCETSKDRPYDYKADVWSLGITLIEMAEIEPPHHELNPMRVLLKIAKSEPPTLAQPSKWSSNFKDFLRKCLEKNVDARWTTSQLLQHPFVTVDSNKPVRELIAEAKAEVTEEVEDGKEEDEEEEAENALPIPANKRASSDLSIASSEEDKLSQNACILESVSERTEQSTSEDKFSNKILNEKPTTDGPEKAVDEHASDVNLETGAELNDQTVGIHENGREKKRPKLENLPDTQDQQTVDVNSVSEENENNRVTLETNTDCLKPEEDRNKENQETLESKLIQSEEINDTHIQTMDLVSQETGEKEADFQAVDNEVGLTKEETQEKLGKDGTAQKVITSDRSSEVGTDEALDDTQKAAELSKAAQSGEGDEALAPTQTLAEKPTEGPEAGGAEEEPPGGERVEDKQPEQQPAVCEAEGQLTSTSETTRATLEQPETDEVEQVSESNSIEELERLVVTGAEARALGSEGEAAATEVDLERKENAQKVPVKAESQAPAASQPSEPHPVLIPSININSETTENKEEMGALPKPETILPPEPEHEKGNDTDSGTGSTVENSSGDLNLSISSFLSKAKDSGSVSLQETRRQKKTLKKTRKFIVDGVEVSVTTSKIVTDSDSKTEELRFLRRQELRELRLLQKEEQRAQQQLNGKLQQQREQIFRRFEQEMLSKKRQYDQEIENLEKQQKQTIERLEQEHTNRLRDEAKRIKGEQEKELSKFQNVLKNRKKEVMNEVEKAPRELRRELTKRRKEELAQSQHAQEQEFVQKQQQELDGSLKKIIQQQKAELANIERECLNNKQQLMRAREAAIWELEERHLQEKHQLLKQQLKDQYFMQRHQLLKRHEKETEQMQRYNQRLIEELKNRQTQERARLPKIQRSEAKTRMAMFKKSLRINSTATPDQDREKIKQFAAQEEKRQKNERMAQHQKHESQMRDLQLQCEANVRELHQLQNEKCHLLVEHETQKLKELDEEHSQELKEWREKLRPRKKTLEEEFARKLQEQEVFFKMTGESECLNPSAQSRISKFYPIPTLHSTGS

Target | log2 fold change
UniProt Q9CQE7 (peptide sequence: QFDAYPK, peptide start residue: 9) | 0.366
UniProt Q9JI10 (peptide sequence: AGNILLNTEGHAK, peptide start residue: 149) | -3.04
UniProt Q9EQC1 (peptide sequence: DFYYQGLR, peptide start residue: 204) | -0.862
UniProt Q9D6M3 (peptide sequence: LAANDFFR, peptide start residue: 84) | 0.616
UniProt Q9ERE3 (peptide sequence: PTDFDFLK, peptide start residue: 32) | -2.47
UniProt Q8CAS9 (peptide sequence: NILDYVTK, peptide start residue: 221) | 0.389
UniProt O35492 (peptide sequence: MLEFDPAQR, peptide start residue: 600) | -1.13
UniProt P83510 (peptide sequence: NIATYYGAFIK, peptide start residue: 81) | -0.608
UniProt Q8VEB1 (peptide sequence: DLKPENILLDDYGHIR, peptide start residue: 311) | -0.743
UniProt O89112 (peptide sequence: AFPNPYADYNK, peptide start residue: 5) | 0.594
UniProt P47811 (peptide sequence: NYIQSLAQMPK, peptide start residue: 257) | 0.32
UniProt P58044 (peptide sequence: WWDNLNHLSPFVDHEK, peptide start residue: 208) | 1.05
UniProt Q9CQU3 (peptide sequence: YIPFTHGK, peptide start residue: 174) | 0.278
UniProt Q9WU79 (peptide sequence: ASGGASDGGFSAIK, peptide start residue: 220) | 0.201
UniProt Q9WV60 (peptide sequence: LCDSGELVAIKK, peptide start residue: 75) | -4.12
UniProt Q8VDU5 (peptide sequence: IAGLYDLDKTLGR, peptide start residue: 12) | -1.42

Target | log2 fold change
UniProt Q99JT2 (peptide sequence: LADFGVAGQLTDTQIKR, peptide start residue: 156) | -0.843
UniProt O54785 (peptide sequence: GFFGQAIK, peptide start residue: 340) | -0.88
UniProt Q80ZM8 (peptide sequence: YFNPCYATAR, peptide start residue: 227) | 1.12
UniProt Q6XUX1 (peptide sequence: SLQDVLLHR, peptide start residue: 640) | -1.84
UniProt Q8R123 (peptide sequence: LSMVPSSAR, peptide start residue: 125) | -0.276
UniProt Q2TBE6 (peptide sequence: RFEAEPLPENTNR, peptide start residue: 276) | -2.23
UniProt P47757 (peptide sequence: QMEKDETVSDCSPHIANIGR, peptide start residue: 196) | -1.11
UniProt Q91Y86 (peptide sequence: MLVIDASKR, peptide start residue: 301) | -1.79
UniProt Q00623 (peptide sequence: TQLAPHSEQMR, peptide start residue: 184) | 0.455
UniProt Q07417 (peptide sequence: GISAFLVPMPTPGLTLGKKEDK, peptide start residue: 209) | 0.268
UniProt Q60932 (peptide sequence: LTFDSSFSPNTGKK, peptide start residue: 110) | -0.605
UniProt O54988 (peptide sequence: WSSNFKDFLR, peptide start residue: 261) | -3.04
UniProt P13516 (peptide sequence: TVPLHLEEDIRPEMK, peptide start residue: 33) | 0.245
UniProt P70451 (peptide sequence: NCLVGENNTLK, peptide start residue: 690) | -2
UniProt Q8VCH6 (peptide sequence: LTQGETLR, peptide start residue: 368) | 0.499
